Measurements taken from PubChem BioAssay (NCATS).
Results filed as inconclusive are left out. Active and inactive are the calls of the source. The call rests on the fitted dose curve; in most records, active means well fitted cell-killing curve with a large enough effect; inconclusive means small, poorly fitted or top-dose-only effect, or effect the other way; inactive means flat fitted curve, though single readings scatter.

Experiments:
Experiment in all cases: Primary qHTS to identify gynecologic anti-cancer compounds using libraries of approved drugs and bioactive compounds (AID 1345084); further: nearly all actives have a fitted effect of over 55% in size
[1] = tested on: Es-2; details: Gynecologic cancer cell panel viability, ATPlite luminescence, 48 h; series mostly up to 57.5 µM
In short: (§1)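 48 h compound exposure at 37 C, 5% CO2; five-point qHTS. ATPlite luminescence readout of cell ATP.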

[2] = tested on: HeLa; details: Gynecologic cancer cell panel viability, ATPlite luminescence, 48 h; series mostly up to 57.5 µM
In short: as §1

[3] = tested on: Hek293T; details: Gynecologic cancer cell panel viability, ATPlite luminescence, 48 h, control line for the selectivity index; series mostly up to 57.5 µM
In short: as §1

[4] = tested on: JEG-3; details: Gynecologic cancer cell panel viability, ATPlite luminescence, 48 h; series mostly up to 57.5 µM
In short: as §1

[5] = tested on: OV90; details: Gynecologic cancer cell panel viability, ATPlite luminescence, 48 h; series mostly up to 57.5 µM
In short: as §1

[6] = tested on: PA-1; details: Gynecologic cancer cell panel viability, ATPlite luminescence, 48 h; series mostly up to 57.5 µM
In short: as §1

[7] = tested on: SKOV3; details: Gynecologic cancer cell panel viability, ATPlite luminescence, 48 h; series mostly up to 57.5 µM
In short: as §1

[8] = tested on: Tov-21-G; details: Gynecologic cancer cell panel viability, ATPlite luminescence, 48 h; series mostly up to 57.5 µM
In short: as §1

[9] = tested on: Tov112D; details: Gynecologic cancer cell panel viability, ATPlite luminescence, 48 h; series mostly up to 57.5 µM
In short: as §1
On the % scale 0 is the no-effect control and ±100 the full control effect.

COc1c2c(c(C)c3c1C(=O)OC3)O[C@@]1(C)C[C@@H](O)[C@]34O[C@](OC)(CC[C@]3(C)[C@H]1C2)OC4(C)C
inactive: Potency [1] | Potency [2] | Potency [3] | Potency [4] | Potency [5] | Potency [6] | Potency [7] | Potency [8] | Potency [9]

CCCC1=CC2=C(CO1)C(=O)C(C)(OC(=O)c1c(C)cc(OC)cc1O)C(O)C2 (configuration not stated)
inactive: Potency [1] | Potency [2] | Potency [3] | Potency [4] | Potency [5] | Potency [6] | Potency [7] | Potency [8] | Potency [9]

CC(/C=C/C1(O)C2(C)COC1(C)CC(=O)C2)O[C@@H]1O[C@H](CO)[C@@H](O)[C@H](O)[C@H]1O (some centres not stated)
inactive: Potency [1] | Potency [2] | Potency [3] | Potency [4] | Potency [5] | Potency [6] | Potency [7] | Potency [8] | Potency [9]

CC1OC(OC2C(C)OC(OC3C(OC(=O)/C=C/c4ccc(O)cc4)C(CO)OC(OC4(COC(=O)/C=C/c5ccc(O)cc5)OC(CO)C(O)C4O)C3OC3OCC(O)(CO)C3O)C(O)C2O)C(O)C(O)C1O (configuration not stated)
inactive: activity change, negative = cytotoxicity [1] -0.759% [at 11.6 µM] | activity change, negative = cytotoxicity [2] -8.01% [at 11.6 µM] | activity change, negative = cytotoxicity [3] 0.502% [at 11.6 µM] | activity change, negative = cytotoxicity [4] 2.4% [at 11.6 µM] | activity change, negative = cytotoxicity [5] 8.76% [at 11.6 µM] | activity change, negative = cytotoxicity [6] -0.866% [at 11.6 µM] | activity change, negative = cytotoxicity [7] 28.4% [at 11.6 µM] | activity change, negative = cytotoxicity [8] 1.37% [at 11.6 µM] | activity change, negative = cytotoxicity [9] -2.2% [at 11.6 µM]

CC(/C=C/C1(O)C(C)CC(O)CC1(C)C)OC1OC(CO)C(O)C(O)C1O (configuration not stated)
inactive: Potency [1] | Potency [2] | Potency [3] | Potency [4] | Potency [5] | Potency [6] | Potency [7] | Potency [8] | Potency [9]

C=C1CC[C@@H]2[C@](C)(CO[C@@H]3O[C@H](CO)[C@@H](O)[C@H](O)[C@H]3O)CCC[C@@]2(C)[C@@H]1CCC1=CCOC1=O
inactive: Potency [1] | Potency [2] | Potency [3] | Potency [4] | Potency [5] | Potency [6] | Potency [7] | Potency [8] | Potency [9]

Cc1cccc(-c2[nH]c(CNc3ccccc3F)nc2-c2ccc3ncnn3c2)n1
inactive: Potency [1] | Potency [2] | Potency [3] | Potency [4] | Potency [5] | Potency [6] | Potency [7] | Potency [8] | Potency [9]

CC1=C2C(=O)C=C(CO)[C@@H]2[C@H]2OC(=O)[C@H](C)[C@@H]2[C@@H](O)C1
inactive: Potency [1] | Potency [2] | Potency [3] | Potency [4] | Potency [5] | Potency [6] | Potency [7] | Potency [8] | Potency [9]

CCn1cc(C2=NOC(C(=O)Nc3c(C)n(C)n(-c4ccccc4)c3=O)C2)c(C)n1 (configuration not stated)
inactive: Potency [1] | Potency [2] | Potency [3] | Potency [4] | Potency [5] | Potency [6] | Potency [7] | Potency [8] | Potency [9]

C=CC(C)(C)C12CC3C(=O)NC(Cc4cnc[nH]4)C(=O)N3C1Nc1ccccc12 (configuration not stated)
inactive: Potency [1] | Potency [2] | Potency [3] | Potency [4] | Potency [5] | Potency [6] | Potency [7] | Potency [8] | Potency [9]

CC12CC34C=CC(=O)C(C)(CCC(=O)O)C3C(CC1C4)O2 (configuration not stated)
inactive: Potency [1] | Potency [2] | Potency [3] | Potency [4] | Potency [5] | Potency [6] | Potency [7] | Potency [8] | Potency [9]

CC1=CC(=O)C[C@H]2[C@@H]1CC[C@@H](C)[C@]21CO[C@H](c2ccoc2)C1=O
inactive: Potency [1] | Potency [2] | Potency [3] | Potency [4] | Potency [5] | Potency [6] | Potency [7] | Potency [8] | Potency [9]

Cc1onc(-c2ccccc2)c1C(=O)N[C@@H]1C(=O)N2[C@@H]1SC(C)(C)[C@@H]2C(=O)O
inactive: Potency [1] | Potency [2] | Potency [3] | Potency [4] | Potency [5] | Potency [6] | Potency [7] | Potency [8] | Potency [9]

COC(=O)C1=CO[C@@H](O[C@@H]2O[C@H](CO)[C@@H](O)[C@H](O)[C@H]2O)[C@@H]2[C@@](C)(O)[C@@H](O)C[C@]12O
inactive: Potency [1] | Potency [2] | Potency [3] | Potency [4] | Potency [5] | Potency [6] | Potency [7] | Potency [8] | Potency [9]

C=C1C[C@@]23CC[C@@H]4[C@](C)(C(=O)O)CCC[C@@]4(C)C2=CC[C@H]1C3
inactive: Potency [1] | Potency [2] | Potency [3] | Potency [4] | Potency [5] | Potency [6] | Potency [7] | Potency [8] | Potency [9]

CO[C@@H]1COCC[C@@H]1N[C@@H]1CC[C@@](C(=O)N2CCc3ncc(C(F)(F)F)cc3C2)(C(C)C)C1
inactive: Potency [1] | Potency [2] | Potency [3] | Potency [4] | Potency [5] | Potency [6] | Potency [7] | Potency [8] | Potency [9]

C[C@@H]1O[C@@H](O[C@@H]2[C@@H](O)[C@H](O[C@@H]3[C@@H](O)[C@@H](O)[C@H](O[C@H]4[C@H](OC(=O)[C@]56CCC(C)(C)C[C@H]5C5=CCC7[C@@]8(C)C[C@H](O)[C@H](O[C@@H]9O[C@H](C(=O)O)[C@@H](O)[C@H](O)[C@H]9O)[C@@](C)(CO)C8[C@H](O)C[C@@]7(C)[C@]5(C)CC6)OC[C@H](O)[C@@H]4O)O[C@H]3C)OC[C@H]2O)[C@H](O)[C@H](O)[C@H]1O (some centres not stated)
inactive: activity change, negative = cytotoxicity [1] 7.07% [at 6.55 µM] | activity change, negative = cytotoxicity [2] 9.33% [at 6.55 µM] | activity change, negative = cytotoxicity [3] -1.15% [at 6.55 µM] | activity change, negative = cytotoxicity [4] -4.08% [at 6.55 µM] | activity change, negative = cytotoxicity [5] -1.61% [at 6.55 µM] | activity change, negative = cytotoxicity [6] 3.21% [at 6.55 µM] | activity change, negative = cytotoxicity [7] -6.44% [at 6.55 µM] | activity change, negative = cytotoxicity [8] -4.43% [at 6.55 µM] | activity change, negative = cytotoxicity [9] 4.06% [at 6.55 µM]

CC(C)(O)/C=C1/C(=O)C(C)(C)C(=O)C(C)(C)C1(O)O[C@@H]1O[C@H](COC(=O)c2cc(O)c(O)c(O)c2)[C@@H](O)[C@H](O)[C@H]1O (some centres not stated)
inactive: Potency [1] | Potency [2] | Potency [3] | Potency [4] | Potency [5] | Potency [6] | Potency [7] | Potency [8] | Potency [9]

Cc1cc(C)cc(NC(=O)Cc2ccc(OC(C)(C)C(=O)O)cc2)c1
inactive: Potency [1] | Potency [2] | Potency [3] | Potency [4] | Potency [5] | Potency [6] | Potency [7] | Potency [8] | Potency [9]

CC(=O)N(O)CCCCCN1C(=O)CCC1=O
inactive: Potency [1] | Potency [2] | Potency [3] | Potency [4] | Potency [5] | Potency [6] | Potency [7] | Potency [8] | Potency [9]

C[C@@H]1CC[C@]2(C)C3(C)CC[C@@]2(OC3=O)[C@@]12C[C@H](c1ccoc1)OC2=O
inactive: Potency [1] | Potency [2] | Potency [3] | Potency [4] | Potency [5] | Potency [6] | Potency [7] | Potency [8] | Potency [9]

OC[C@H]1O[C@@H](Oc2ccc(O)c3cccc(O)c23)[C@H](O)[C@@H](O)[C@@H]1O
inactive: Potency [1] | Potency [2] | Potency [3] | Potency [4] | Potency [5] | Potency [6] | Potency [7] | Potency [8] | Potency [9]

OC1COC(OCC2OC(OCCc3ccccc3)C(O)C(O)C2O)C(O)C1O (configuration not stated)
inactive: Potency [1] | Potency [2] | Potency [3] | Potency [4] | Potency [5] | Potency [6] | Potency [7] | Potency [8] | Potency [9]
